About 79,000 compounds went through this panel and 15% of them were active in at least one assay; those are over-represented in the sample as a whole. Unmarked numbers belong to inactive results. Active and inactive are the calls of the source. Rule as the data show it: active = growth inhibition above about 70%; inactive = the rest.
Columns and labels:
[1] = NCI Yeast Anticancer Drug Screen. Data for the rad50 strain (AID 155);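 also: 0% = growth of vehicle-only cultures of the same strain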; conditions: S. cerevisiae rad50 strain growth inhibition; at 50.0 µM; active compounds read high
Outline: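 Inhibition values express reduced yeast growth in compound-treated cultures relative to vehicle-treated controls.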

[2] = NCI Yeast Anticancer Drug Screen. Data for the mec2-1 strain (AID 157); conditions: S. cerevisiae mec2-1 strain, at 50.0 µM, active compounds read high
Outline: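 Test agents were screened against the mec2-1 yeast strain, with defined DNA repair or cell cycle alteration. Growth was scored as inhibition against vehicle-only controls.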

[3] = NCI Yeast Anticancer Drug Screen. Data for the sgs1 mgt1 strain (AID 161);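 also: 0% = growth of cultures given vehicle only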; conditions: S. cerevisiae sgs1 mgt1 strain, at 50.0 µM, active compounds read high
Outline: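 Test agents were incubated with a DNA-repair-mutant yeast strain. Growth was then read and compared against vehicle-treated controls.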

[4] = NCI Yeast Anticancer Drug Screen. Data for the cln2 rad14 strain (AID 165);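 also: 0% = growth equal to vehicle treated cultures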; conditions: S. cerevisiae cln2 rad14 strain, at 50.0 µM, active compounds read high
Outline: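 Growth of compound-exposed yeast (cln2 rad14 genotype) measured and expressed as inhibition relative to vehicle.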

[5] = NCI Yeast Anticancer Drug Screen. Data for the bub3 strain (AID 167); conditions: S. cerevisiae bub3 mutant strain, at 50.0 µM, active compounds read high
Outline: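 Steps: expose the mutant yeast strain to compound; grow alongside vehicle-treated cultures; measure growth; express inhibition against the vehicle cultures.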

[6] = NCI Yeast Anticancer Drug Screen. Data for the mlh1 rad18 strain (AID 175); conditions: S. cerevisiae mlh1 rad18 strain growth inhibition; at 50.0 µM; active compounds read high
Outline: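 In this whole-cell yeast screen, a strain with altered DNA damage repair is challenged with compound, and its growth is measured against matched vehicle-treated controls.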

Row | SMILES | growth inhibition [1] | growth inhibition [2] | growth inhibition [3] | growth inhibition [4] | growth inhibition [5] | growth inhibition [6]
1 | Cc1cc(C)c(CCN(C)C)c(C)c1C | 8.7% | 0.65% | 4.95% | 1.75% | 1% | 23.4%
2 | O=[C-]C(F)(F)F.[C-]#[O+].[C-]#[O+].[C-]#[O+].[Mo].[c-]1[c-][c-][cH-][c-]1 | 5.2% | 13.3% | 0.8% | 25.9% | 21.4% | 7.05%
3 | CCOP(O)(=S)OCC.[Sm] | 1.65% | -14.6% | -7.65% | -43.1% | -17.9% | -15.8%
4 | Cc1ccccc1C(=O)[O][Pb]([CH3])([CH3])[CH3] | 21.4% | -48% | -6.5% | -27.9% | 0% | 7%
5 | CCOP(=O)(OCC)C(O)c1ccc(Cl)cc1 (stereo not drawn) | -5.1% | -13.8% | -0.6% | -9.35% | 22.3% | -11.3%
6 | Nc1ncn[nH]1 | -5.05% | 11.7% | -7.75% | 7.9% | 18.6% | -3.25%
7 | O=C(O)/C=C/C(=O)O.[Ni] | -13.8% | -21.6% | -28.1% | -45.5% | 0.35% | 0.5%
8 | CCOP(=S)(Oc1ccccc1[N+](=O)[O-])c1ccccc1 (stereo not drawn) | 6.85% | 7.4% | 12.6% | 25.8% | 18.9% | 10.2%
9 | O=P(CCP(=O)(c1ccccc1)c1ccccc1)(c1ccccc1)c1ccccc1 | -17.6% | -23.1% | -0.5% | 26.2% | 3.2% | 3.75%
10 | Nc1cc(S(=O)(=O)O)cc2cc(S(=O)(=O)O)c(N=Nc3ccc([As]=O)cc3)c(O)c12 (stereo not drawn) | -11.1% | 15.3% | -9.3% | -4.55% | 6.05% | -5.3%
11 | C[N+]1(CCCl)CCc2ccc([N+](=O)[O-])cc2C1 (stereo not drawn) | -36.9% | -35.5% | 6.95% | 0.8% | 9.3% | -13.8%
12 | [N-]=[N+]=CC(=O)CCC(=O)C=[N+]=[N-] | 10.2% | -24% | -27.1% | -19.5% | -20.6% | -67.8%
13 | CCN(CC)c1cccc(OC(=O)NC)c1 | 0.55% | -0.25% | -4.6% | -15.8% | 3.5% | -10%
14 | O=c1[nH]c2ccc([As](O)O)cc2[nH]1 | -14.8% | -14.9% | -4.9% | -17.8% | -8.25% | 0.75%
15 | O=C(N/N=C/c1ccc(N(CCCl)CCCl)cc1)c1ccc(N(CCCl)CCCl)cc1 | 30.6% | 4.65% | 26.6% | 37.8% | 4.55% | 7.9%
16 | CC1CC(C)OP(Oc2ccccc2)O1 (stereo not drawn) | -24.6% | 4.05% | -21.8% | -15.7% | -7.15% | -10.5%
17 | CCc1cc[c]([Sb](=[O])([OH])[OH])cc1 | 3.5% | -7.15% | 9.1% | 22.5% | 4.1% | 3.2%
18 | Clc1ccc(NC2=NCCS2)cc1Cl | -9% | -22.8% | 41.4% | -7.55% | -3.05% | 10.9%
19 | CC(=[N-])CC(C)=O.CC(=[N-])CC(C)=O.[Cu+2] | 14.9% | 14.5% | 10.8% | -18.3% | -4.4% | 8.2%

Row | SMILES | growth inhibition [1] | growth inhibition [2] | growth inhibition [3] | growth inhibition [4] | growth inhibition [5] | growth inhibition [6]
20 | NNC(N)=NCCCC(N)C(=O)O (stereo not drawn) | -22% | -42% | -34.3% | 5.2% | -45.6% | -16.6%
21 | CC(=O)OC(C)(C)/C=C/C(=O)[C@](C)(O)[C@H]1[C@H](O)C[C@@]2(C)[C@@H]3CC=C4[C@@H](C=C(O)C(=O)C4(C)C)[C@]3(C)C(=O)C[C@]12C | -4.6% | -36.5% | -14.6% | -10.8% | -15.7% | -16.1%
22 | COc1cc2c(cc1O)CCN[C@H]2C | -1.3% | -25.8% | -0.95% | -4.1% | 3.55% | -1.45%
23 | COc1ccc(C(=O)/C=C/c2ccccc2)cc1 | 2.05% | -7.25% | 30.1% | 2.45% | 42.4% | 19.4%
24 | CCOP(=O)(NCc1ccccc1)c1ccc(N)cc1 (stereo not drawn) | 6.05% | -6.45% | 7.65% | 1.95% | -0.5% | 7.15%
25 | CC1=C2C(=O)C(C)(C)C=C2C(=O)[C@](C)(O)C12CC2 | 66.4% | 47.1% | 68% | 55.2% | -5.95% | 5.4%
26 | O=C1C=CC2(C=C1)CCN=c1c(O)c3c(c(O)c12)=NC=N3 | 15.5% | 7.55% | 8.5% | 29.2% | 11.9% | -4.5%
27 | OC1[C@@H]2[C@@H](O)CCCN2C[C@@H](O)[C@H]1O (stereo partly drawn) | -53.2% | -93% | -31.9% | -20.6% | 1.05% | -28.1%
28 | COc1cc(C)c(C(CC(=O)O)CC(=O)N(CCCl)CCCl)cc1C(C)C (stereo not drawn) | 60.4% | 4.3% | 20.1% | 28.2% | 4.5% | 57.6%
29 | CCOC(=O)/C(C#N)=C(/SC)N1CC1 | 1.9% | 12% | 1.4% | -7.2% | 6.8% | -2%
30 | Nc1cc(Cl)ccc1Cl | 1.1% | -11.3% | -19.2% | -24.9% | 1.15% | -11.8%
31 | CC1=C(C)CN(CCc2c[nH]c3ccccc23)C(C#N)C1 (stereo not drawn) | 0.6% | 2.3% | 3.95% | 60.5% | 11.9% | 12.5%
32 | C[N+](C)(C)CC1CCc2ccccc2C1=O (stereo not drawn) | 89.2% (active) | 44.6% | 69.2% | 50.2% | 40.5% | 91.4% (active)
33 | CCCOP1(=O)C=C(O)C(Cl)=C(C)C1 (stereo not drawn) | -32.5% | -15.4% | -42.8% | -12.8% | -19.4% | -46.8%
34 | O=C1NC(=O)C(F)(n2cc(F)c(=O)[nH]c2=O)C(O)N1 (stereo not drawn) | -47.8% | -31.3% | -10.2% | -40% | -13.4% | -54.9%
35 | O=c1oc2cc(O)ccc2c(O)c1C(c1ccc2ccccc2c1)c1c(O)c2ccc(O)cc2oc1=O | 8.65% | 31.2% | 36.7% | 35.8% | 17.2% | -17.4%
36 | C#[C][Sn]([CH2]CCC)([CH2]CCC)[CH2]CCC | 99% (active) | 99.5% (active) | 99.2% (active) | 99.1% (active) | 99.3% (active) | 99.2% (active)
37 | Nc1cccc2c1Cc1cc([N+](=O)[O-])ccc1-2 | 8.1% | -37.2% | 17.6% | -14.4% | 3.6% | -1.4%
38 | [Cl][Hg][Cl].c1ccc(N=P(c2ccccc2)(c2ccccc2)c2ccccc2)cc1 | 99.7% (active) | 99.8% (active) | 99.8% (active) | 99.5% (active) | 99.3% (active) | 99.6% (active)

Source: PubChem BioAssay (NCI)
